Reference: PubChem BioAssay (Tox21)
Results filed as inconclusive are left out. Active and inactive are the calls of the source. Unless noted, calls follow the shape of the dose curve; as a rule, active = well fitted curve in the direction sought with a large enough effect in the repeat runs; inconclusive = weak or mixed curves; inactive = no such curve, though single readings can be large; an effect the other way counts as inactive or inconclusive.

Columns and labels:
[1] = qHTS assay to identify aromatase inhibitors - cell viability counter screen (AID 743084);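 also: cells stimulated with testosterone during compound exposure; nearly all actives have a fitted effect of over 55% in size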
[2] = target: Aryl hydrocarbon receptor (Homo sapiens) (UniProt P35869); experiment: qHTS assay to identify small molecule that activate the aryl hydrocarbon receptor (AhR) signaling pathway (AID 743085); also: nearly all actives have a fitted effect of over 15% in size; also: potency is read from the fitted curve at half-maximal effect;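 as to activation: HG2L7.5c1 human HepG2 liver cells with stably integrated DRE-driven firefly reporter; series mostly up to about 70 µM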
Sequence of Aryl hydrocarbon receptor (Homo sapiens) (P35869 whole entry, looked up): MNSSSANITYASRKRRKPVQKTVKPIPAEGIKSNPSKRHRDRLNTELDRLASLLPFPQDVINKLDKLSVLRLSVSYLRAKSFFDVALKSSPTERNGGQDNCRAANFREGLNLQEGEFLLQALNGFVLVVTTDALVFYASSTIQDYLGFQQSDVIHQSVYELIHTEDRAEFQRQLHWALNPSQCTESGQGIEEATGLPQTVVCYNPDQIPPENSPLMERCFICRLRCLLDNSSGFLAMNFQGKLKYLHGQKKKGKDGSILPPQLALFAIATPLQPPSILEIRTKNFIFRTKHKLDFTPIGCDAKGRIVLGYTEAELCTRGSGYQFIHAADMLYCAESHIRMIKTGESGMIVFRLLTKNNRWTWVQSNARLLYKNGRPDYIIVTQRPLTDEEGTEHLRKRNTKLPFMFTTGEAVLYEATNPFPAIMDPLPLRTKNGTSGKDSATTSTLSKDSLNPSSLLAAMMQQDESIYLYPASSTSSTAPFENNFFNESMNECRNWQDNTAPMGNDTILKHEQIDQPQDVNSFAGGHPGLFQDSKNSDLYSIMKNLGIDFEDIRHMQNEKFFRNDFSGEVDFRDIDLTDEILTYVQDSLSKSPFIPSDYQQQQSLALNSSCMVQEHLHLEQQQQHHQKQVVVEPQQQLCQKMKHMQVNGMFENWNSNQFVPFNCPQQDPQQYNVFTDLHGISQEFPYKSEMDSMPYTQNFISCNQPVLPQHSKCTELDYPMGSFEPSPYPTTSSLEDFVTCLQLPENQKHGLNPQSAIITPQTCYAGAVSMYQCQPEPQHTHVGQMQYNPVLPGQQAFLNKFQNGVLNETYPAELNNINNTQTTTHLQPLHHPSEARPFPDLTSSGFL
How it was run: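 Luminescence read-out: ONE-Glo reagent, 30 min at room temperature, in HG2L7.5c1 HepG2 reporter cells treated 24 h at 37C. Viability was measured beforehand by CellTiter-Fluor fluorescence after 30 min at 37C.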

[3] = qHTS assay to identify small molecule that activate the aryl hydrocarbon receptor (AhR) signaling pathway - cell viability counter screen (AID 743086);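 also: HepG2 liver cells carrying the AhR DRE luciferase reporter; series mostly up to about 70 µM; nearly all actives have a fitted effect of over 45% in size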
How it was run: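 HepG2-AhR-luc (HG2L7.5c1) cells, 4000/well, were preincubated 5 h at 37C, exposed to compound in qHTS format for 24 hr at 37C, then given CellTiter-Fluor for 30 min; viability was read as fluorescence in the reporter wells.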

[4] = target: Peroxisome proliferator-activated receptor gamma (Homo sapiens) (UniProt P37231); experiment: qHTS assay to identify small molecule agonists of the peroxisome proliferator-activated receptor gamma (PPARg) signaling pathway (AID 743094; active = well fitted activation curve with a large enough effect in the signal ratio in the repeat runs, not every such curve was filed as active; the % refers to the signal ratio)
Sequence of Peroxisome proliferator-activated receptor gamma (Homo sapiens) (P37231 whole entry, looked up): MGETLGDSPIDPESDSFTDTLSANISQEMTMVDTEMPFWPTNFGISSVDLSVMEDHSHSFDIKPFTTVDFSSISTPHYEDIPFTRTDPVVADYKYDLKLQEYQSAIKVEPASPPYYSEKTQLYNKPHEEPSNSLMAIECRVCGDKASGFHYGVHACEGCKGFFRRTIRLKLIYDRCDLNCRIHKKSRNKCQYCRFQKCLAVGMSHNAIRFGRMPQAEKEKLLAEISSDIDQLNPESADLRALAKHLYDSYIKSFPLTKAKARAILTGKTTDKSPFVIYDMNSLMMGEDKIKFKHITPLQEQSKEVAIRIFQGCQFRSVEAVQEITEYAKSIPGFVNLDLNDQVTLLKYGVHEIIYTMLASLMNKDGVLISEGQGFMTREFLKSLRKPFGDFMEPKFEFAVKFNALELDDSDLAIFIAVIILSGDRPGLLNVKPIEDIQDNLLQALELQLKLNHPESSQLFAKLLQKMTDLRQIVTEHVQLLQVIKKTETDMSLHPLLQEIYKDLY
How it was run: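 Compounds dissolved in DMSO were added to PPARg UAS-bla HEK293H cells for 17 h at 37C, and reporter expression was quantified by fluorescence intensity after 1 h with LiveBLAzer B/G FRET substrate.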

[5] = target: Peroxisome proliferator-activated receptor gamma (Homo sapiens) (UniProt P37231); experiment: qHTS assay to identify small molecule antagonists of the peroxisome proliferator-activated receptor gamma (PPARg) signaling pathway (AID 743191; calls by dose curve; also: series mostly up to about 63 µM; nearly all actives have a fitted effect of over 30% in size)
How it was run: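 GeneBLAzer PPARg UAS-bla HEK293H cells carrying a UAS-driven beta-lactamase reporter were plated at 3000 cells/well, preincubated 5 h at 37C, then given compound for 17 h at 37C; LiveBLAzer B/G FRET substrate was read after 1 h at room temperature.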

[6] = qHTS assay to identify small molecule antagonists of the peroxisome proliferator-activated receptor gamma (PPARg) signaling pathway - cell viability counter screen (AID 743194); also: nearly all actives have a fitted effect of over 55% in size
How it was run: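 PPARg-UAS-bla HEK293H cells were plated, rested 5 h at 37 C, then treated with compounds plus rosiglitazone (50 nM final) for 17 h at 37 C; viability was then read by CellTiter-Glo luminescence after 30 min at room temperature.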

[7] = qHTS assay for small molecule agonists of the antioxidant response element (ARE) signaling pathway (AID 743202; active = well fitted activation curve with a large enough effect in the signal ratio in the repeat runs, not every such curve was filed as active; the % refers to the signal ratio; also: potency is read from the fitted curve at half-maximal effect)
How it was run: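 Compounds delivered in DMSO to ARE-bla HepG2 cells (2,000 cells/well, pre-incubated 5 h) and left 16 h at 37 C. LiveBLAzer B/G FRET substrate then added for 2 h at RT before fluorescence reading.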

[8] = qHTS assay for small molecule agonists of the antioxidant response element (ARE) signaling pathway - cell viability counter screen (AID 743203; calls by dose curve; also: nearly all actives have a fitted effect of over 55% in size)
How it was run: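 Following 16 hrs of compound treatment at 37C, HepG2 cells with an ARE-controlled beta-lactamase gene were lysed with CellTiter-Glo. Luminescence was read after 30 min at room temperature.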

[9] = qHTS assay for small molecule activators of the heat shock response signaling pathway - cell viability counter screen (AID 743209); also: nearly all actives have a fitted effect of over 50% in size
How it was run: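 Readout: CellTiter-Glo luminescence, 30 min at room temperature. System: HSE-bla HeLa cells, 1500/well, plated overnight. Treatment: compounds in DMSO, 5 h at 37 C.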

[10] = qHTS assay for small molecule activators of the heat shock response signaling pathway (AID 743210; active = well fitted activation curve with a large enough effect in the signal ratio in the repeat runs, with a control signal flat, not every such curve was filed as active; the % refers to the signal ratio;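 also: HeLa cells with beta-lactamase reporter driven by heat shock elements; series mostly up to about 63 µM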)
How it was run: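 Reporter gene assay: HeLa cells stably bearing an HSE-bla construct, compound treatment 5 h at 37 C, LiveBLAzer substrate 2.5 h at RT, fluorescence intensity.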

[11] = qHTS assay to identify small molecule agonists of the peroxisome proliferator-activated receptor delta (PPARd) signaling pathway - cell viability counter screen (AID 743211); also: nearly all actives have a fitted effect of over 55% in size
How it was run: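 Read-out: CellTiter-Glo luminescence, 30 min RT, measured in the same wells as the beta-lactamase reporter. Cells: GeneBLAzer PPAR delta UAS-bla HEK293H, 3000 cells/well, compound exposure 17 h at 37C.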

[12] = target: Peroxisome proliferator-activated receptor delta (Homo sapiens) (UniProt Q03181); experiment: qHTS assay to identify small molecule agonists of the peroxisome proliferator-activated receptor delta (PPARd) signaling pathway (AID 743212; calls by dose curve)
Sequence of Peroxisome proliferator-activated receptor delta (Homo sapiens) (Q03181 whole entry, looked up): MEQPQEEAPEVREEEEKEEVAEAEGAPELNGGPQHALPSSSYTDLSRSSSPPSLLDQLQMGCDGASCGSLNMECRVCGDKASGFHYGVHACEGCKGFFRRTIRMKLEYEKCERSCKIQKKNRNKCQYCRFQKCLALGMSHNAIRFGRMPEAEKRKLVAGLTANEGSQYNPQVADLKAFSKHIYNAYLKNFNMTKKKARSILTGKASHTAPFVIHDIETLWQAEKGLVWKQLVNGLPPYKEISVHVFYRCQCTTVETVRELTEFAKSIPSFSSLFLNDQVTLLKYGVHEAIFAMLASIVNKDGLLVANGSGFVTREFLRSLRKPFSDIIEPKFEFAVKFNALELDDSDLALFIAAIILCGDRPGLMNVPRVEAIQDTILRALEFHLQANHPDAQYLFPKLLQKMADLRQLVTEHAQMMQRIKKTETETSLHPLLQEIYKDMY
How it was run: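 A PPARd-bla HEK293H line with beta-lactamase under an Upstream Activator Sequence is treated with compounds at 37 C. Substrate loading for 2 h at room temperature precedes the fluorescence measurement.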

[13] = qHTS assay to identify small molecule antagonists of the peroxisome proliferator-activated receptor delta (PPARd) signaling pathway - cell viability counter screen (AID 743213); also: nearly all actives have a fitted effect of over 50% in size
How it was run: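 PPARd-bla HEK293H cells were treated with compounds plus agonist L165041 (300 nM final) for 17 h at 37 C. Viability was then read in the same wells by CellTiter-Glo luminescence after 30 min at room temperature.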

[14] = target: Peroxisome proliferator-activated receptor delta (Homo sapiens) (UniProt Q03181); experiment: qHTS assay to identify small molecule antagonists of the peroxisome proliferator-activated receptor delta (PPARd) signaling pathway (AID 743215; active = well fitted inhibition curve with a large enough effect in the signal ratio in the repeat runs, not every such curve was filed as active; the % refers to the signal ratio;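 also: cells stimulated with agonist L165041 at 300 nM final during compound exposure; series mostly up to about 62 µM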)
How it was run: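 HEK293H UAS-bla, PPARd; agonist L165041 300 nM final with cpd in DMSO; 37 C 17 h; FRET substrate, RT 2 h; fluorescence intensity.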

[15] = qHTS assay to identify small molecule agonists of the farnesoid-X-receptor (FXR) signaling pathway - cell viability counter screen (AID 743218); also: nearly all actives have a fitted effect of over 45% in size
How it was run: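 Parallel cytotoxicity test: compound-treated (16 h, 37 C) HEK 293T FXR-bla reporter cells were lysed with CellTiter-Glo and luminescence recorded.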

[16] = qHTS assay to identify small molecule antagonists of the farnesoid-X-receptor (FXR) signaling pathway - cell viability counter screen (AID 743221; active = well fitted cell-killing curve with a large enough effect in the repeat runs, not every such curve was filed as active; also: nearly all actives have a fitted effect of over 50% in size)
How it was run: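 HEK 293T FXR-bla cells, 5 h pre-incubation; compound + CDCA 50 uM final, 16 h, 37 C; beta-lactamase FRET read first, then CellTiter-Glo luminescence, 30 min RT.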

[17] = target: Vitamin D3 receptor (Homo sapiens) (UniProt P11473); experiment: qHTS assay to identify small molecule antagonists of the vitamin D receptor (VDR) signaling pathway (AID 743223; active = well fitted inhibition curve with a large enough effect in the signal ratio in the repeat runs, not every such curve was filed as active; the % refers to the signal ratio)
Sequence of Vitamin D3 receptor (Homo sapiens) (P11473 whole entry, looked up): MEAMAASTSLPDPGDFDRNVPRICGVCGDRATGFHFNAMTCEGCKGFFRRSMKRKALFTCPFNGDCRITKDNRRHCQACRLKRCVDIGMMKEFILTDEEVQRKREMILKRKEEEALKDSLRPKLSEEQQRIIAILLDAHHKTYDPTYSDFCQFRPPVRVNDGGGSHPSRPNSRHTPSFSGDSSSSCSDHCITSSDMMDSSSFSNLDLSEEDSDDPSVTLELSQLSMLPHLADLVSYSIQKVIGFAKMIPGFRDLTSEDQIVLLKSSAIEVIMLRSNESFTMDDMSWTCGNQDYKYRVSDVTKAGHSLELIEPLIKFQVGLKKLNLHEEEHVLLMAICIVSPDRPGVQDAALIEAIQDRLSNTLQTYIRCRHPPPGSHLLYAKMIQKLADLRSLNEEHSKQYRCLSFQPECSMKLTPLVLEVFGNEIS
How it was run: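 Beta-lactamase reporter read-out: FRET substrate fluorescence after 2 h at room temperature, following 16 h exposure of VDR-bla cells to test compound plus 3 nM (final) 1alpha,25-dihydroxyvitamin D3 agonist at 37C.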

[18] = target: Bile acid receptor (Homo sapiens) (UniProt Q96RI1); experiment: qHTS assay to identify small molecule antagonists of the farnesoid-X-receptor (FXR) signaling pathway (AID 743217; active = well fitted inhibition curve with a large enough effect in the signal ratio in the repeat runs, not every such curve was filed as active; the % refers to the signal ratio)
Sequence of Bile acid receptor (Homo sapiens) (Q96RI1 whole entry, looked up): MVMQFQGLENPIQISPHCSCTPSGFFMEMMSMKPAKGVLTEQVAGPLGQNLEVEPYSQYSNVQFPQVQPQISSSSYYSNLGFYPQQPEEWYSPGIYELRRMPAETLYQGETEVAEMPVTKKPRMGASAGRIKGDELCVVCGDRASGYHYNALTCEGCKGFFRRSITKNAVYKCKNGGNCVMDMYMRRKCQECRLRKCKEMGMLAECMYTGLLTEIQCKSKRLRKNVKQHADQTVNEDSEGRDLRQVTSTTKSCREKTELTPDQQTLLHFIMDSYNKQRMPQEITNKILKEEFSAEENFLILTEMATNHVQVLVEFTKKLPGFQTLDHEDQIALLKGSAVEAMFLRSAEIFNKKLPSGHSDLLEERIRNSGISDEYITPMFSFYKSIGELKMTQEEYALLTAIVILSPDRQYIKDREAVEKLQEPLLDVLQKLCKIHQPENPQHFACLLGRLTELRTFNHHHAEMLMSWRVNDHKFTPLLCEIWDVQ
How it was run: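 GeneBLAzer FXR-UAS-bla HEK 293T, CDCA-stimulated (50 uM final). Compound treatment 16 h, 37 °C. Detection: beta-lactamase cleavage of B/G FRET substrate, fluorescence.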

[19] = target: Bile acid receptor (Homo sapiens) (UniProt Q96RI1); experiment: qHTS assay to identify small molecule agonists of the farnesoid-X-receptor (FXR) signaling pathway (AID 743220; active = well fitted activation curve with a large enough effect in the signal ratio in the repeat runs, not every such curve was filed as active; the % refers to the signal ratio)
How it was run: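 Beta-lactamase reporter under UAS control in GeneBLAzer FXR HEK 293T cells (5000/well) measured with LiveBLAzer FRET substrate after 2 h at room temperature. Compound exposure lasted 16 h at 37C.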

[20] = target: Vitamin D3 receptor (Homo sapiens) (UniProt P11473); experiment: qHTS assay to identify small molecule agonists of the vitamin D receptor (VDR) signaling pathway (AID 743222; calls by dose curve)
How it was run: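 In VDR-bla cells, compound-induced beta-lactamase expression is quantified by FRET substrate fluorescence. Treatment lasts 16 h at 37C; substrate develops 2 h at room temperature.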

Measured: Potency

C=C[Si](OC)(OC)OC
not listed: [18] | [19] | [20]
inactive: all other assays above

Nc1[nH]c(=O)ncc1F
not listed: [12]
inactive: all other assays above

CC(C=O)Cc1ccc(C(C)C)cc1 (centres undefined)
not listed: [15] | [18] | [19]
inactive: all other assays above

Cc1cc(C)c(NC(=O)CN(CC(=O)O)CC(=O)O)c(C)c1Br
not listed: [12] | [14] | [17] | [18] | [19]
inactive: all other assays above

CCC(C)(C)C1CCC(OC)CC1 (centres undefined)
not listed: [20]
inactive: all other assays above

CCCCc1ccc2cccc(S(=O)(=O)O)c2c1
not listed: [18] | [19] | [20]
inactive: all other assays above

CCCCc1ccc(N)cc1
not listed: [6] | [12] | [14] | [16] | [18] | [19]
inactive: all other assays above

CC(C)CCOC(=O)CC(C)C
not listed: [5] | [17]
inactive: all other assays above

O=C(O)/C=C/c1ccc(/C=C/C(=O)O)cc1
not listed: [6] | [15] | [17] | [18] | [19] | [20]
inactive: all other assays above

CCCc1ccccc1O
not listed: [7] | [10] | [12] | [14] | [15] | [18] | [19]
inactive: all other assays above

CC(=O)O[C@H](CC(=O)[O-])C[N+](C)(C)C
not listed: [6] | [7] | [17] | [18] | [19] | [20]
inactive: all other assays above

NCCN1CCNC1=O
not listed: [6] | [13] | [18] | [19]
inactive: all other assays above

C=CCOc1nc(OCC=C)nc(OCC=C)n1
active: [2] 54.5 µM
not listed: [6] | [7] | [13] | [17] | [18] | [19]
inactive: all other assays above

CC(C)(O)c1ccccc1
not listed: [5] | [18] | [19] | [20]
inactive: all other assays above

CCCCOCC(C)OCC(C)O (centres undefined)
not listed: [6] | [13]
inactive: all other assays above

CCCCCCOC(=O)c1ccccc1O
not listed: [5] | [15] | [16] | [20]
inactive: all other assays above

C=C(C)C1CC=C(C)C(O)C1 (centres undefined)
not listed: [5] | [17] | [18] | [19] | [20]
inactive: all other assays above

CC1(C)SC(C)(C)SC(C)(C)S1
not listed: [5] | [17]
inactive: all other assays above

CCC(=O)/C=C/c1ccc(OC)cc1
not listed: [6] | [14] | [16]
inactive: all other assays above

CCC(=O)c1cccc(Cl)c1
not listed: [6] | [15] | [18] | [19] | [20]
inactive: all other assays above

O=[N+]([O-])c1ccc(CCO)cc1
not listed: [5]
inactive: all other assays above

CCOC(=O)Nc1ccc2c(c1)N(C(=O)CCN1CCOCC1)c1ccccc1S2
active: [7] 11.9 µM
not listed: [5] | [16] | [17] | [18] | [19] | [20]
inactive: all other assays above

Cn1ccc2cc3c(cc21)CCN3C(=O)Nc1cccnc1
active: [2] 0.335 µM
not listed: [5] | [16] | [20]
inactive: all other assays above

CN(C)C(=O)Nc1ccccc1
not listed: [5] | [18] | [19]
inactive: all other assays above

CC(C)(C)CC(C)(C)N
not listed: [5] | [15] | [18] | [19]
inactive: all other assays above

CC(C)(C)OC(=O)N1C[C@@H](F)C[C@H]1C(=O)O
not listed: [5] | [18] | [19] | [20]
inactive: all other assays above

CCCCCCCCCCCl
not listed: [6]
inactive: all other assays above

CCn1cc(C(=O)O)c(=O)c2cc(F)c(N3CCN(C)CC3)cc21
not listed: [5] | [15] | [17] | [18] | [19] | [20]
inactive: all other assays above

CC(=O)NC(Cc1ccccc1)C(=O)O (centres undefined)
not listed: [6] | [7] | [16] | [18]
inactive: all other assays above

CCN(CC)S(=O)(=O)c1ccc(C(=O)O)cc1
not listed: [5] | [15] | [17] | [18] | [19]
inactive: all other assays above

N[C@@H](CS)C(=O)O
not listed: [5] | [17] | [18] | [19]
inactive: all other assays above

CC(C)COC(=O)C(C)C
not listed: [5] | [20]
inactive: all other assays above
